From paper PMC4336329 (PLoS ONE, 2015) come the findings set out here.

Screen size: about 310,000 compounds; about 14,000 (4.5%) showed an effect of 50% or more. The effect is printed as a negative number. The entries come from a sample that favours strong results as a whole.
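Note: peak tail current of the secondary pulse compared with the same well before compound.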

In this assay the target is human ether-à-go-go-related gene (hERG) potassium channel (human, UniProt Q12809). The experiment in a line: primary screen, population patch clamp on CHO cells stably expressing hERG; higher = less effect of the substance.
Sequence of human ether-à-go-go-related gene (hERG) potassium channel (Q12809 whole entry, looked up): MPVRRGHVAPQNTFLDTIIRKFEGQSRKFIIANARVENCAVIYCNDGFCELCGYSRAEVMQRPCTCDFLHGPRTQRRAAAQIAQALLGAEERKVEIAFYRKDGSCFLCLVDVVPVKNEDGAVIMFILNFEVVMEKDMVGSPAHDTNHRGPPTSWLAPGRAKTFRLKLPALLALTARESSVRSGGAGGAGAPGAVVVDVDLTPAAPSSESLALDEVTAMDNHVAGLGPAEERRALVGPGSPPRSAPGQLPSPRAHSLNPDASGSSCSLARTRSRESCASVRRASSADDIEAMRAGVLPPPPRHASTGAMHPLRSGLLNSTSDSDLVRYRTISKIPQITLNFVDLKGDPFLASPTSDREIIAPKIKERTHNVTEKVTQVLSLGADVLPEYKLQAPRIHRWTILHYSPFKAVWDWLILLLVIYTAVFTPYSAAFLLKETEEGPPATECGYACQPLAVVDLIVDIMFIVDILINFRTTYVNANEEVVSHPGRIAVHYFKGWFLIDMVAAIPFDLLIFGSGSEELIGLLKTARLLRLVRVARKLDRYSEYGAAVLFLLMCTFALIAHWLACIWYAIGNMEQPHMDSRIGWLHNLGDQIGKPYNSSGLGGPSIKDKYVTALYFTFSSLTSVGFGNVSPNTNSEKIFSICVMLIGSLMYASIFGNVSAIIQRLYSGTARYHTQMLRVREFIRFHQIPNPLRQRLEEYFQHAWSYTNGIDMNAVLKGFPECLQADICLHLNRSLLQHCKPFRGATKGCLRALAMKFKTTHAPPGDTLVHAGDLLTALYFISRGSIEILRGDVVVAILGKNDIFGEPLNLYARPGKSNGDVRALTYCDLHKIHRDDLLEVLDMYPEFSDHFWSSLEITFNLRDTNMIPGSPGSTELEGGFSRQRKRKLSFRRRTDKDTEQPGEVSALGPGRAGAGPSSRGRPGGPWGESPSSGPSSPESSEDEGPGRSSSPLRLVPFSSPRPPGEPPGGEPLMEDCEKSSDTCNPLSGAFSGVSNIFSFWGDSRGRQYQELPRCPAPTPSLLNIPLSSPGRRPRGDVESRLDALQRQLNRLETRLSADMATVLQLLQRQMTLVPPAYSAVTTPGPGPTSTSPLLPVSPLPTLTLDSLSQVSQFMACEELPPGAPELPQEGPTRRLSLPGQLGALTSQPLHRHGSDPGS
Consider `O=C(NC(=S)N1C[C@H]2C[C@H](C1)c1cccc(=O)n1C2)c1ccc(Cl)cc1`, for which the “hERG current change (%, negative = inhibition) at 10uM” value is -8.28%. Next, `CC(C)Oc1ccc(N2CC(C(=O)Nc3ccccc3F)CC2=O)cc1` (centres unmarked): -17.2%.

Consider `O=C(CC(NS(=O)(=O)c1ccc(Cl)cc1)c1ccco1)NC1CCCC1` (centres unmarked), for which the “hERG current change (%, negative = inhibition) at 10uM” value is -8%. Next, `Cc1ccc(CCNC(=O)c2ccc3nc4ccc(Cl)cc4c(=O)n3c2)cc1`: 20.4%; `COc1cccc(-c2nn3c(-c4cc(C)[nH]n4)nnc3s2)c1`: -57.5%. Next, `CCc1ccc(NC(=O)C(=O)N/N=C(\C)CC(=O)Nc2ccccn2)cc1`: -8.33%; `O=C(CNC(=S)N(Cc1ccccc1)Cc1ccccc1F)NCCc1ccccc1`: 3.73%. Take `Cc1c(/C=C/C(=O)c2cccs2)cnn1C`: the “hERG current change (%, negative = inhibition) at 10uM” value was -0.723%. In the case of `O=C(C1COc2ccccc2O1)N1CCN(c2nc3c(F)cc(F)cc3s2)CC1` (centres unmarked), the “hERG current change (%, negative = inhibition) at 10uM” value was -16.6%. Next, `COc1ccc(CN(CCC(c2ccccc2)C2CCOC(C)(C)C2)C(C)=O)cc1` (centres unmarked): -11.6%; `CCCCNC(=O)CC1N=C2c3ccccc3N=C(SCC(=O)Nc3ccccc3C)N2C1=O` (centres unmarked): -0.929%; `Cc1cc(Br)ccc1NC(=O)CN(C)C(=O)CCSc1ccc(F)cc1`: 0.468%. For `Cc1cccc(C(=O)N2CCCC(CCC(=O)N3CCN(c4ccccn4)CC3)C2)c1` (centres unmarked) the value was -74.5%; for `Cc1cc(OCc2cc(C(=O)N(Cc3nccn3C)C(C)C)no2)cc(C)c1Cl`, -58.5%. For `COc1ccc(OC)c(/C=C/C(=O)N(C)CC(=O)Nc2cc(C)ccc2C)c1` the value was -15.1%; for `Cc1ccc2c(c1)cc(CN(Cc1ccc3c(c1)OCO3)C(=O)c1cnccn1)c1nnnn12`, -45.7%.

With `Cc1ccc(C2=Nc3cccnc3C(c3ccccc3)=NN2)cc1`, the “hERG current change (%, negative = inhibition) at 10uM” value came to 0.802%. Next, `N#CC(c1ccccc1)N1CCOCC1` (centres unmarked): 6.63%; `COc1ccc(OCCNS(=O)(=O)Cc2ccccc2)cc1`: 0.161%. Take `CCOC(=O)c1c(S(=O)(=O)N2c3ccccc3CC2C)c(C)n(C)c1C` (centres unmarked): the “hERG current change (%, negative = inhibition) at 10uM” value came to 13.1%.

Take `O=C(CSc1nnc(-c2cccnc2)n1-c1ccccc1)Nc1ccccc1`: the “hERG current change (%, negative = inhibition) at 10uM” value is given as -76.3%. For `O=C(NCCC1CCCCN1S(=O)(=O)c1cccs1)C(=O)Nc1ccc(F)cc1` (centres unmarked) the value was -6.79%; for `CN1CCN(c2ccccc2NC(=O)Cc2cn(C)c3ccccc23)CC1`, -59.5%; for `CN1CCN(CP(=O)(N2CCOCC2)N2CCOCC2)CC1`, 1.13%. Next, `CCC(=NCc1ccccc1)c1c(C(F)(F)F)[nH]n(-c2nc3ccccc3s2)c1=O`: 12.6%. As for `CCc1cc(=O)oc2cc(C)cc(OCC(=O)NCCCN3CCOCC3)c12`, the “hERG current change (%, negative = inhibition) at 10uM” value is on record as -11.1%.
